# Source: PubChem BioAssay
# For some assays here: Potency and affinity values are given separately. Activity calls are given as the source filed them.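 The calls were made as follows, unless noted: active = primary screen inhibitor hit that blocks the TRPC4 channel at some tested dose, yielding a dose curve; inactive = the rest.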
# Legend:
# [1] = test system: TRPC4 beta (transient receptor potential cation channel C4), mouse; assay: TRPC4 cation channel opening, retest – cell-based, Fluo4 calcium, HEK293 TRPC4beta/mu-opioid, duplicates, 10 µM, confirmation (AID 2426;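 active = fluorescence ratio normalized to control raised more than 50% in primary screen plus both repeat runs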); conditions: Fluo4 calcium fluorescence, at 10 µM; active compounds read high
# [2] = test system: transient receptor potential cation channel C4 beta (TRPC4), mouse; assay: TRPC4 cation channel opening, second retest – cell-based, second round, Fluo4, HEK293 TRPC4beta/mu-opioid, 1 µM, confirmation (AID 2461;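 active = primary screen active and over 50% activation in each of two duplicate runs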); conditions: Fluo4 calcium fluorescence, at 1 µM; active compounds read high
# [3] = test system: TRPC4 (transient receptor potential cation channel C4 beta), mouse; assay: potentiation of DAMGO EC20 TRPC4 response – cell-based, second round, Fluo-4, HEK293 TRPC4beta/mu-opioid, 1 µM, confirmation (AID 2554;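 active = primary screen hit whose fluorescence ratio, in both repeats, exceeds the weak agonist control mean by 3 SD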); conditions: DAMGO EC20, Fluo-4 calcium flux, at 1 µM; active compounds read high
# [4] = test system: TRPC4 beta (transient receptor potential cation channel C4), mouse; assay: potentiation of DAMGO EC20 TRPC4 response – cell-based, Fluo-4, HEK293 TRPC4beta/mu-opioid, confirmation (AID 2555;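 active = primary screen hit whose calcium fluorescence ratio, in both repeats, exceeds the weak agonist control mean by 3 SD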); conditions: DAMGO EC20, Fluo-4 calcium flux, at 10 µM; active compounds read high
# [5] = target: Short transient receptor potential channel 4 (Mus musculus) (UniProt Q9QUQ5); assay: blockers of DAMGO-evoked TRPC4 calcium flux – cell-based, Fluo4, HEK293 TRPC4beta/mu-opioid, confirmation (AID 2636;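 active = calcium signal cut by more than 3 SD below the full-agonist control yet still positive, in both repeats and the earlier primary screen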); conditions: at 10 µM; active compounds read high
# [6] = target: Short transient receptor potential channel 4 (Mus musculus) (UniProt Q9QUQ5); assay: blockers of DAMGO-evoked TRPC4 calcium flux – cell-based, second round, Fluo4, HEK293 TRPC4beta/mu-opioid, 1 µM, confirmation (AID 2637;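 active = calcium signal ratio cut to more than 3 SD under the fully stimulated control mean yet still positive, in both repeats and the primary screen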); conditions: at 1 µM; active compounds read high
# [7] = target: Short transient receptor potential channel 4 (Mus musculus) (UniProt Q9QUQ5); assay: calcium entry via TRPC4 opening agents – cell-based, HEK293 TRPC4/mu-opioid, Fluo-4 calcium, dose response (AID 434937;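 active = primary screen activator hit with a dose response curve and TRPC4 channel activation at any tested dose; inactive = no activation, no dose response, or not a primary hit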)
# [8] = target: Short transient receptor potential channel 4 (Mus musculus) (UniProt Q9QUQ5); assay: potentiation of DAMGO-evoked TRPC4 calcium signal – cell-based, HEK293 TRPC4/mu-opioid, Fluo-4 calcium, EC20 DAMGO, dose response (AID 434941;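 active = earlier screen potentiator hit that boosts the TRPC4 ion channel at some dose, with a dose response; inactive = no potentiation, no dose response, or not a prior hit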;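 also: calcium entry triggered by an EC20 dose of DAMGO at the co-expressed mu-opioid receptor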)
# [9] = target: Short transient receptor potential channel 4 (Mus musculus) (UniProt Q9QUQ5); assay: block of DAMGO-driven TRPC4 calcium entry – cell-based, HEK293 TRPC4/mu-opioid, Fluo-4 calcium, dose response (AID 434942)
# [10] = target: Short transient receptor potential channel 6 (Mus musculus) (UniProt Q61143); assay: TRPC6 blockade by TRPC4 inhibitor hits – cell-based, HEK293, membrane potential dye, duplicate, selectivity assay for TRPC4 inhibitor project, confirmation (AID 434948;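 active = active in primary screen and both duplicates, each dropping signal beyond three positive-control SD with fluorescence still positive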); conditions: HEK293 TRPC6, membrane potential dye fluorescence, at 10 µM, stimulated with maximal-effect acetylcholine; active compounds read high
# [11] = target: Short transient receptor potential channel 6 (Mus musculus) (UniProt Q61143); assay: TRPC6 opening by TRPC4 activator hits – cell-based, HEK293, membrane potential dye, duplicate, selectivity assay for TRPC4 activator project, confirmation (AID 434950;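 active = membrane potential signal rise above negative control mean plus 3 SD in both duplicates, also active in the earlier TRPC4 screen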); conditions: HEK293 TRPC6, membrane potential fluorescence, at 10 µM; activation: active compounds read high; outcome: activation
# [12] = target: Short transient receptor potential channel 6 (Mus musculus) (UniProt Q61143); assay: positive modulators of mouse TRPC6 channel – HEK293 cells, membrane potential dye, duplicate, selectivity assay for TRPC4 potentiator project, confirmation (AID 434952;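 active = compound raising the membrane signal above positive-control mean plus 3 SD in both repeats, and a primary screen hit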); conditions: HEK293 TRPC6, membrane potential dye fluorescence, at 10 µM, maximal acetylcholine added after compound; active compounds read high
# [13] = target: Short transient receptor potential channel 4 (Mus musculus) (UniProt Q9QUQ5); assay: calcium flux activators in TRPC4/5HT1a cells, counter-screen for TRPC4 activator project, cell-based, second counter screen, HEK293 TRPC4/5HT1a, Fluo-4 (AID 434977;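 active = calcium signal rise above buffer-control mean plus 5 SD in both duplicates, and also a hit in the primary screen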); conditions: Fluo-4 calcium flux, at 10 µM; active compounds read high
# [14] = serotonin-gated TRPC4 signal block – cell-based, second counter screen, HEK293 TRPC4/5HT1a, Fluo-4, counter-screen for TRPC4 inhibitor project, confirmation (AID 434978;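 active = primary screen active whose calcium signal fell more than 3 SD beyond the full-serotonin control mean in both duplicate plates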;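 also: serotonin given first at submaximal then at maximal dose after compound preincubation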); conditions: Fluo-4 calcium flux, at 10 µM, serotonin added to trigger calcium flux; active compounds read high
# [15] = test system: TRPC4 (mouse), co-expressed with 5HT1a in HEK293; assay: enhancement of serotonin-evoked TRPC4 response – cell-based, second counter screen, HEK293 TRPC4/5HT1a, Fluo-4, counter-screen for TRPC4 potentiator project, confirmation (AID 434979;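 active = signal rise over 3 SD above mean of control wells given weak agonist, in both repeats and first screen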); conditions: Fluo-4 calcium flux, at 10 µM, serotonin added at its EC20 dose; active compounds read high
# [16] = nonspecific calcium rise without TRPC4 – cell-based, HEK293 mu-opioid receptor line, counter-screen for TRPC4 activator project, confirmation (AID 449723;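 active = hit in primary screen, with calcium signal over 5 SD above buffer well mean in both duplicates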;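 also: counter screen cells carry the mu-opioid receptor alone and lack TRPC4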); conditions: HEK293 mu-opioid cells, Fluo-4 calcium fluorescence, at 10 µM; active compounds read high
# [17] = nonspecific potentiation of DAMGO calcium response – cell-based, HEK293 mu-opioid receptor line, counter-screen for TRPC4 allosteric potentiator project, confirmation (AID 449724;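 active = calcium signal rise more than 3 SD above the low-dose agonist control mean, in both duplicate plates and the primary screen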); conditions: HEK293 mu-opioid receptor cells, Fluo-4 calcium flux, at 10 µM, compound added before EC20 DAMGO stimulus; active compounds read high
# [18] = nonspecific flux increase, KCNQ1-free cells – parental CHO cells, counter-screen for KCNQ1 potentiator project (AID 493006;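 active = duplicate-averaged activation above buffer control mean plus 5 SD of those controls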); conditions: parental CHO-K1 cells, FluxOR thallium flux, at 10 µM; active compounds read high
# [19] = target: Potassium voltage-gated channel subfamily KQT member 1 (Homo sapiens) (UniProt P51787); assay: enhancement of KCNQ1 channel thallium flux – FluxOR thallium flux, CHO cells, duplicates, confirmation (AID 493007;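 active = potentiation averaged over duplicate wells exceeding buffer-only control mean by more than 3 SD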;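 as to outcome: cells depolarized by a potassium plus thallium sulfate stimulus after compound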;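 as to potentiation: 0% = buffer-only wells and 100% = R-L3 activator control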); conditions: KCNQ1 cell line, FluxOR thallium flux fluorescence, at 10 µM; active compounds read high, % of reference activator effect, buffer zero
# [20] = target: Potassium voltage-gated channel subfamily KQT member 2 (Rattus norvegicus) (UniProt O88943); assay: KCNQ2 thallium flux enhancement – KCNQ2-CHO-K1 cells, selectivity assay for KCNQ1 potentiator project (AID 493009;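 active = mean duplicate potentiation above the buffer control mean plus 5 SD of buffer wells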;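 also: assay conditions were tuned for KCNQ1 rather than KCNQ2 modulators; signal is max minus min fluorescence divided by baseline after thallium stimulus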); conditions: FluxOR thallium flux fluorescence, at 10 µM; active compounds read high, scaled: buffer 0, activator control 100
# Sequence of Potassium voltage-gated channel subfamily KQT member 2 (Rattus norvegicus) (O88943 whole entry, looked up): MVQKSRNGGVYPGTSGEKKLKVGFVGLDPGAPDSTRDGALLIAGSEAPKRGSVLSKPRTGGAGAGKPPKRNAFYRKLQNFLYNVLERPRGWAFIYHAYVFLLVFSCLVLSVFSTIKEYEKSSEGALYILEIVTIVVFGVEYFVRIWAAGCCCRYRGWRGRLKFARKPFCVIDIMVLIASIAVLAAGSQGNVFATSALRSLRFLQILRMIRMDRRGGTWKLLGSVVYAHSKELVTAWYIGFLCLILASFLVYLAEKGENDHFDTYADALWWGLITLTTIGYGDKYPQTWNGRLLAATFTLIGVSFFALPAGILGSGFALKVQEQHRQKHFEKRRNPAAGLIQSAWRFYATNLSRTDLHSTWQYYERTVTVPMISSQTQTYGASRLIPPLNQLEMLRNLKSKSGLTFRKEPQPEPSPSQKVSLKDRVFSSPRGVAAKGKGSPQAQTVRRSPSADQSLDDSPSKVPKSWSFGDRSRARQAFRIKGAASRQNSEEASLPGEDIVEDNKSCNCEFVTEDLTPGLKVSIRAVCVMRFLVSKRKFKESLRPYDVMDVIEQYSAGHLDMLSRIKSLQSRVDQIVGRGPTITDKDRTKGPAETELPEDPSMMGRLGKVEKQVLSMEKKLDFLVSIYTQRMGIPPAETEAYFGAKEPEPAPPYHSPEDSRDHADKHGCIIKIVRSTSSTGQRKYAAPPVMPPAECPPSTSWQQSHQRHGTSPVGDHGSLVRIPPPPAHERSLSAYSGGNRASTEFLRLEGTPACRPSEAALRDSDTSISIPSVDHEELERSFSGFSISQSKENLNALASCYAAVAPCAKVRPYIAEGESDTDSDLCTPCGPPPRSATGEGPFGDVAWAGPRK
# Sequence of Short transient receptor potential channel 4 (Mus musculus) (Q9QUQ5 whole entry, looked up): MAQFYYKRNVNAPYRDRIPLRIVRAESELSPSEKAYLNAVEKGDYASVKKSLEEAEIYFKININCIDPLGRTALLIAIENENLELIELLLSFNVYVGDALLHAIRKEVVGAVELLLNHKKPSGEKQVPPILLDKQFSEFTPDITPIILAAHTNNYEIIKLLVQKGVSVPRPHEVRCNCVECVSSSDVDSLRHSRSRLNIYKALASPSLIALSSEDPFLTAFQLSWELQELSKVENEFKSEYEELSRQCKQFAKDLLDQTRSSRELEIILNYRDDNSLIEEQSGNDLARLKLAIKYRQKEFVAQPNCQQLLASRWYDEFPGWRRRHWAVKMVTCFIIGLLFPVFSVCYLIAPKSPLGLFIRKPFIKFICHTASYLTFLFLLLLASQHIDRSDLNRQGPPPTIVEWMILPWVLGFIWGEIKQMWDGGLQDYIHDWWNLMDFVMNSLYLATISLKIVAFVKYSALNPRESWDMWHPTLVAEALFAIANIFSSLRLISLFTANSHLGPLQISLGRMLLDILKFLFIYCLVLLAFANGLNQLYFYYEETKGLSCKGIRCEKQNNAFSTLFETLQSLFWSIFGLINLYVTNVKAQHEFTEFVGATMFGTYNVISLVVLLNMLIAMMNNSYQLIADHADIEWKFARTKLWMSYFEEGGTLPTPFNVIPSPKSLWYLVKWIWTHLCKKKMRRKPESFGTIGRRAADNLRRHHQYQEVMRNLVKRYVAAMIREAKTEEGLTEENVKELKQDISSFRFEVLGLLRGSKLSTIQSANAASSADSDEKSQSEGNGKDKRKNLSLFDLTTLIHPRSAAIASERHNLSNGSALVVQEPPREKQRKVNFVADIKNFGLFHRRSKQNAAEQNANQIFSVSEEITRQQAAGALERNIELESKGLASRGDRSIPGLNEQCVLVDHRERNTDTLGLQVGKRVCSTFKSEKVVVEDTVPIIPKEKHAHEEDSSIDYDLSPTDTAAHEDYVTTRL
# Sequence of Short transient receptor potential channel 6 (Mus musculus) (Q61143 whole entry, looked up): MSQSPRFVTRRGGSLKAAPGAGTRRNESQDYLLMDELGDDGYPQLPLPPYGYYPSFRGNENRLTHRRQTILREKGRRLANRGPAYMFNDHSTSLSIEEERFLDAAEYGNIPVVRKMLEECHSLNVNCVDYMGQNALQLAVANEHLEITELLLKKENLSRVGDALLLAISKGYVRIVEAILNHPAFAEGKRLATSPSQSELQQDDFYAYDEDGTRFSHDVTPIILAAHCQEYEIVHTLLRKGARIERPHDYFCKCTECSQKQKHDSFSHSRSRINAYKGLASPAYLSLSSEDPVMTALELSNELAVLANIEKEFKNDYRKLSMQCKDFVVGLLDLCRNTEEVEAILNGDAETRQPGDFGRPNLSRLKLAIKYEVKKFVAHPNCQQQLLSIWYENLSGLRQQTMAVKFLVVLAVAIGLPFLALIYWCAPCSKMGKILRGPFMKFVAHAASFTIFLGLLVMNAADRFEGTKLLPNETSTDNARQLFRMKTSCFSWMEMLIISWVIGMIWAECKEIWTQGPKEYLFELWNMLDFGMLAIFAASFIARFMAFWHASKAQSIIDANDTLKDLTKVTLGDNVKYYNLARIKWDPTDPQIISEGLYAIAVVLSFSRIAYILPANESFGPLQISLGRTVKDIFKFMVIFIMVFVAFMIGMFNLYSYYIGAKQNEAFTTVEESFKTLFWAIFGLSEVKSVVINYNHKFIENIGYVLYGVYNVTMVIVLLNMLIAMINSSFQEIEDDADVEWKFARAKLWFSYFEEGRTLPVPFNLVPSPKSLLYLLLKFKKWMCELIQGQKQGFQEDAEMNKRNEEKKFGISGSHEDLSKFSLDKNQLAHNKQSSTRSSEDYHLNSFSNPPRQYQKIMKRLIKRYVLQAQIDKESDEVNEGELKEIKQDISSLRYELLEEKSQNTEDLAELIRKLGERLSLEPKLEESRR
# Sequence of Potassium voltage-gated channel subfamily KQT member 1 (Homo sapiens) (P51787 whole entry, looked up): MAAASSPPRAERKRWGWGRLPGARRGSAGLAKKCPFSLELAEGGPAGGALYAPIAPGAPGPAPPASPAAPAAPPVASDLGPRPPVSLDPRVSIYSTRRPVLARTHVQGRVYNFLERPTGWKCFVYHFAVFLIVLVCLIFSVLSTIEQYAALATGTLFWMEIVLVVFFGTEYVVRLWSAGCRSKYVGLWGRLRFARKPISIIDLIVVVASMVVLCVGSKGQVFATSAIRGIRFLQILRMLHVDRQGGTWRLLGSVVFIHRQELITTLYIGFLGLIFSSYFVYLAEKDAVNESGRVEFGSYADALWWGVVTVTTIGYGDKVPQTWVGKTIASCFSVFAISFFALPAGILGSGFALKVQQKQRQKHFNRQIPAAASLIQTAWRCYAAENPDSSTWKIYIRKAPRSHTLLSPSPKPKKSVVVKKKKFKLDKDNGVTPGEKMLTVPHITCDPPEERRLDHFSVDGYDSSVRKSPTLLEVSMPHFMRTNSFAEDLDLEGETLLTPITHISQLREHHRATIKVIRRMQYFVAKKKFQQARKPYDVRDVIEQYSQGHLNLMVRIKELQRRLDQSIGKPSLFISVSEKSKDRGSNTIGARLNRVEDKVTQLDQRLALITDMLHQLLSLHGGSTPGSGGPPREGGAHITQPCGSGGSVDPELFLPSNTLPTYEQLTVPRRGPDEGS
compound,measurement,setting,value
COc1ccc(C(=O)CCC(=O)Nc2cccc(Cl)c2)cc1,outcome,[1],inactive
same,outcome,[2],inactive
same,outcome,[3],inactive
same,potentiation,[4],10% (active)
same,outcome,[5],inactive
same,outcome,[6],inactive
same,outcome,[7],inactive
same,outcome,[8],inactive
same,outcome,[9],inactive
same,outcome,[10],inactive
same,outcome,[11],inactive
same,outcome,[12],inactive
same,outcome,[13],inactive
same,outcome,[14],inactive
same,potentiation,[15],22.1% (active)
same,outcome,[16],inactive
same,outcome,[17],inactive
c1ccc2c3c([nH]c2c1)CCNC3,outcome,[1],inactive
same,outcome,[2],inactive
same,outcome,[3],inactive
same,outcome,[4],inactive
same,outcome,[5],inactive
same,outcome,[6],inactive
same,outcome,[7],inactive
same,outcome,[8],inactive
same,outcome,[9],inactive
same,outcome,[10],inactive
same,outcome,[11],inactive
same,outcome,[12],inactive
same,outcome,[13],inactive
same,outcome,[14],inactive
same,outcome,[15],inactive
same,outcome,[16],inactive
same,outcome,[17],inactive
CCN1C2=NCCCN2c2cc(C)c(C)cc21,outcome,[1],inactive
same,outcome,[2],inactive
same,outcome,[3],inactive
same,outcome,[4],inactive
same,outcome,[5],inactive
same,outcome,[6],inactive
same,outcome,[7],inactive
same,outcome,[8],inactive
same,outcome,[9],inactive
same,outcome,[10],inactive
same,outcome,[11],inactive
same,outcome,[12],inactive
same,outcome,[13],inactive
same,outcome,[14],inactive
same,outcome,[15],inactive
same,outcome,[16],inactive
same,outcome,[17],inactive
O=C1C=CC(=O)N1CCNc1ncc(C(F)(F)F)cc1Cl,outcome,[1],inactive
same,outcome,[2],inactive
same,outcome,[3],inactive
same,outcome,[4],inactive
same,outcome,[5],inactive
same,outcome,[6],inactive
same,outcome,[7],inactive
same,outcome,[8],inactive
same,outcome,[9],inactive
same,outcome,[10],inactive
same,outcome,[11],inactive
same,outcome,[12],inactive
same,outcome,[13],inactive
same,outcome,[14],inactive
same,outcome,[15],inactive
same,outcome,[16],inactive
same,outcome,[17],inactive
same,outcome,[18],inactive
same,potentiation,[19],77.5% (active)
same,outcome,[20],inactive
CC1=CC(=O)C(C(C)C)=C/C1=N/OS(=O)(=O)c1ccccc1,outcome,[1],inactive
same,outcome,[2],inactive
same,outcome,[3],inactive
same,potentiation,[4],23% (active)
same,outcome,[5],inactive
same,outcome,[6],inactive
same,outcome,[7],inactive
same,outcome,[8],inactive
same,outcome,[9],inactive
same,outcome,[10],inactive
same,outcome,[11],inactive
same,outcome,[12],inactive
same,outcome,[13],inactive
same,outcome,[14],inactive
same,potentiation,[15],64.1% (active)
same,outcome,[16],inactive
same,outcome,[17],inactive
O=C(O)CCCN1C(=O)/C(=C\c2ccc(-c3nc4ccccc4s3)o2)SC1=S,outcome,[1],inactive
same,outcome,[2],inactive
same,outcome,[3],inactive
same,potentiation,[4],10% (active)
same,outcome,[5],inactive
same,outcome,[6],inactive
same,outcome,[7],inactive
same,outcome,[8],inactive
same,outcome,[9],inactive
same,outcome,[10],inactive
same,outcome,[11],inactive
same,outcome,[12],inactive
same,outcome,[13],inactive
same,outcome,[14],inactive
same,potentiation,[15],22.6% (active)
same,outcome,[16],inactive
same,outcome,[17],inactive
same,outcome,[18],inactive
same,outcome,[19],inactive
same,outcome,[20],inactive
COc1ccc(CN(C2CCCCC2C)S(=O)(=O)c2ccc(S(=O)(=O)N(C)C)cc2)cc1OC (stereo not given),outcome,[1],inactive
same,outcome,[2],inactive
same,outcome,[3],inactive
same,potentiation,[4],12% (active)
same,outcome,[5],inactive
same,outcome,[6],inactive
same,outcome,[7],inactive
same,outcome,[8],inactive
same,outcome,[9],inactive
same,outcome,[10],inactive
same,outcome,[11],inactive
same,outcome,[12],inactive
same,outcome,[13],inactive
same,outcome,[14],inactive
same,potentiation,[15],5.84% (active)
same,outcome,[16],inactive
same,outcome,[17],inactive
